PubChem BioAssay (NCI)
The panel holds about 79,000 compounds, 15% with a hit somewhere; the sample as a whole holds those more often. Active and inactive are the calls of the source. No stated cut-off is given here; in the data, active means growth inhibition above about 70%; inactive means the rest.

Tests used:
[1] = NCI Yeast Anticancer Drug Screen. Data for the rad52 strain (AID 147);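 further: 0% = growth of vehicle-treated control cultures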; details: S. cerevisiae rad52 mutant growth inhibition, hits give high values
Method in brief: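 Compounds are applied to a genetically defined yeast strain lacking normal DNA damage repair, and inhibition of growth is expressed relative to cultures given vehicle only.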

[2] = NCI Yeast Anticancer Drug Screen. Data for the wt1 strain (AID 149);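 further: 0% = growth of vehicle-treated wt1 cultures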; details: S. cerevisiae wt1 strain (SPY 50644) growth inhibition, hits give high values
Method in brief: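 Compounds are added to wt1 yeast cultures. Growth is then measured. Inhibition is expressed relative to vehicle-treated controls.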

[3] = NCI Yeast Anticancer Drug Screen. Data for the rad50EPP+ strain (AID 151);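 further: 0% = growth of vehicle-treated control cultures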; details: S. cerevisiae rad50 mutant strain, hits give high values
Method in brief: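 Compounds were applied to the rad50EPP+ yeast strain, which bears a defined DNA repair alteration, and growth inhibition was determined relative to vehicle-treated cultures.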

[4] = NCI Yeast Anticancer Drug Screen. Data for the mgt1 strain (AID 153); details: S. cerevisiae mgt1 mutant growth inhibition, hits give high values
Method in brief: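 Strain: mgt1 yeast, one of a set carrying defined DNA damage repair or cell cycle control alterations. Compound-treated growth compared with vehicle.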

[5] = NCI Yeast Anticancer Drug Screen. Data for the rad50 strain (AID 155);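 further: 0% = growth of vehicle-only cultures of the same strain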; details: S. cerevisiae rad50 strain growth inhibition, hits give high values
Method in brief: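 Inhibition values express reduced yeast growth in compound-treated cultures relative to vehicle-treated controls.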

[6] = NCI Yeast Anticancer Drug Screen. Data for the mec2-1 strain (AID 157); details: S. cerevisiae mec2-1 strain, hits give high values
Method in brief: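 Strain: mec2-1 (DNA repair/cell cycle alteration). Compound exposure, then growth measured; inhibition expressed relative to vehicle.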

[7] = NCI Yeast Anticancer Drug Screen. Data for the rad14 strain (AID 159);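 further: 0% = growth of vehicle-treated control cultures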; details: S. cerevisiae rad14 strain growth inhibition, hits give high values
Method in brief: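 A mutant yeast strain defective in DNA damage repair is treated with compound; inhibition of its growth is scored against untreated, vehicle-exposed cultures.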

[8] = NCI Yeast Anticancer Drug Screen. Data for the sgs1 mgt1 strain (AID 161);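 further: 0% = growth of cultures given vehicle only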; details: S. cerevisiae sgs1 mgt1 strain, hits give high values
Method in brief: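 Test agents were incubated with a DNA-repair-mutant yeast strain. Growth was then read and compared against vehicle-treated controls.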

[9] = NCI Yeast Anticancer Drug Screen. Data for the CLN2oe strain (AID 163);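 further: 0% = growth of vehicle-only control cultures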; details: S. cerevisiae CLN2oe strain, hits give high values
Method in brief: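 Growth of a genetically modified yeast strain is measured after compound exposure and compared with cultures given vehicle alone.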

[10] = NCI Yeast Anticancer Drug Screen. Data for the cln2 rad14 strain (AID 165);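 further: 0% = growth equal to vehicle treated cultures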; details: S. cerevisiae cln2 rad14 strain, hits give high values
Method in brief: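 Compounds are applied to the cln2 rad14 yeast strain, and growth is then compared with that of vehicle-treated cultures to give inhibition.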

[11] = NCI Yeast Anticancer Drug Screen. Data for the bub3 strain (AID 167); details: S. cerevisiae bub3 mutant strain, hits give high values
Method in brief: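 Steps: expose the mutant yeast strain to compound; grow alongside vehicle-treated cultures; measure growth; express inhibition against the vehicle cultures.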

[12] = NCI Yeast Anticancer Drug Screen. Data for the wt2 strain (AID 169);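 further: 0% = growth of vehicle-treated yeast cultures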; details: S. cerevisiae wt2 strain growth inhibition, hits give high values
Method in brief: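 This strain belongs to a panel of yeast strains with defined genetic alterations in DNA damage repair or cell cycle control. Compounds are applied, and growth inhibition is measured against vehicle-treated cultures.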

[13] = NCI Yeast Anticancer Drug Screen. Data for the mlh1 rad18 strain (AID 175); details: S. cerevisiae mlh1 rad18 strain growth inhibition, hits give high values
Method in brief: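 Read-out is yeast growth inhibition, calculated against vehicle-only controls. The compound was applied to a strain engineered with DNA damage repair alterations.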

[14] = NCI Yeast Anticancer Drug Screen. Data for the rad18 strain (AID 177); details: S. cerevisiae rad18 mutant growth inhibition, hits give high values
Method in brief: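 Growth of the mutant yeast strain after compound exposure, normalised to vehicle-only cultures.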

[15] = NCI Yeast Anticancer Drug Screen. Data for the sgs1 strain (AID 173);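 further: 0% = growth of vehicle-only control cultures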; details: S. cerevisiae sgs1 mutant, hits give high values
Method in brief: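 Growth of a yeast strain bearing a defined genetic alteration is measured after compound treatment. Inhibition is expressed relative to vehicle-only controls.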

[16] = at 5.0 µM (retest, dose inferred, filed as 0.5)
[17] = at 50.0 µM (retest, dose inferred, filed as 5.0)

Measured: growth inhibition

NC1=NS(=O)(=O)N=C(N)C1=Cc1ccc([N+](=O)[O-])o1
inactive: [1]; at 1.2 µM -23% | [1]; at 3.7 µM -14% | [1]; at 11.0 µM 20% | [2]; at 1.2 µM -20% | [2]; at 3.7 µM -11% | [2]; at 11.0 µM -6% | [2]; at 33.0 µM -18% | [3]; at 1.2 µM 0% | [3]; at 3.7 µM 18% | [3]; at 11.0 µM 64% | [4]; at 1.2 µM 7% | [4]; at 3.7 µM 16% | [4]; at 11.0 µM 12% | [4]; at 33.0 µM 33% | [5]; at 1.2 µM 6% | [5]; at 3.7 µM 21% | [5]; [16] 3% | [5]; at 11.0 µM 42% | [6]; at 1.2 µM -20% | [6]; at 3.7 µM -25% | [6]; [16] -20% | [6]; at 11.0 µM -15% | [6]; at 33.0 µM 10% | [6]; [17] 14% | [7]; at 1.2 µM -7% | [7]; at 3.7 µM -8% | [7]; at 11.0 µM -9% | [7]; at 33.0 µM 1% | [8]; [16] -6% | [8]; [17] 43% | [9]; at 1.2 µM 9% | [9]; at 3.7 µM 0% | [9]; at 11.0 µM -11% | [9]; at 33.0 µM 13% | [10]; [16] -16% | [10]; [17] 25% | [11]; at 1.2 µM 8% | [11]; at 3.7 µM -11% | [11]; [16] 5% | [11]; at 11.0 µM -22% | [11]; at 33.0 µM -27% | [11]; [17] 47% | [11]; at 50.0 µM 68.5% | [12]; at 1.2 µM -41% | [12]; at 3.7 µM -34% | [12]; at 11.0 µM -22% | [12]; at 33.0 µM -6% | [13]; [16] 3% | [14]; at 1.2 µM 11% | [14]; at 3.7 µM 17%
active: [1]; at 33.0 µM 82% | [1]; at 100.0 µM 97% | [2]; at 100.0 µM 98% | [3]; at 33.0 µM 88% | [3]; at 100.0 µM 97% | [4]; at 100.0 µM 99% | [5]; at 33.0 µM 78% | [5]; [17] 77% | [5]; at 50.0 µM 88% | [5]; at 100.0 µM 97% | [6]; at 50.0 µM 93.8% | [6]; at 100.0 µM 98% | [7]; at 100.0 µM 97% | [8]; at 50.0 µM 92.7% | [9]; at 100.0 µM 99% | [10]; at 50.0 µM 74.7% | [11]; at 100.0 µM 98% | [12]; at 100.0 µM 98% | [13]; [17] 84% | [13]; at 50.0 µM 88.8% | [14]; at 11.0 µM 71% | [14]; at 33.0 µM 89% | [14]; at 100.0 µM 98%

Clc1ccc(SC(/C=C/NNC2=NC(c3ccccc3)C(c3ccccc3)=NN2)c2ccccc2)cc1 (stereo unspecified)
inactive: [1]; at 1.2 µM 0% | [1]; at 3.7 µM 6% | [1]; at 11.0 µM 11% | [1]; at 33.0 µM 19% | [2]; at 1.2 µM 0% | [2]; at 3.7 µM -1% | [2]; at 11.0 µM -2% | [2]; at 33.0 µM -1% | [2]; at 100.0 µM 51% | [3]; at 1.2 µM 2% | [3]; at 3.7 µM 12% | [3]; at 11.0 µM 7% | [3]; at 33.0 µM 6% | [3]; at 100.0 µM 0% | [4]; at 1.2 µM -5% | [4]; at 3.7 µM 8% | [4]; at 11.0 µM -11% | [4]; at 33.0 µM 8% | [5]; at 1.2 µM 4% | [5]; at 3.7 µM 14% | [5]; [16] 48% | [5]; at 11.0 µM 14% | [5]; at 33.0 µM 47% | [5]; [17] 48% | [6]; at 1.2 µM -1% | [6]; at 3.7 µM 2% | [6]; [16] 0% | [6]; at 11.0 µM 2% | [6]; at 33.0 µM 8% | [6]; [17] 0% | [6]; at 50.0 µM 18.6% | [7]; at 1.2 µM 1% | [7]; at 3.7 µM 6% | [7]; at 11.0 µM 2% | [7]; at 33.0 µM 50% | [8]; [16] 31% | [8]; [17] 31% | [8]; at 50.0 µM 49.8% | [9]; at 1.2 µM -9% | [9]; at 3.7 µM 0% | [9]; at 11.0 µM -4% | [9]; at 33.0 µM 1% | [10]; [16] 7% | [10]; [17] 7% | [11]; at 1.2 µM -1% | [11]; at 3.7 µM -1% | [11]; [16] 5% | [11]; at 11.0 µM 0% | [11]; at 33.0 µM 37% | [11]; [17] 5% | [11]; at 50.0 µM 60.9% | [12]; at 1.2 µM 0% | [12]; at 3.7 µM 2% | [12]; at 11.0 µM 2% | [12]; at 33.0 µM 29% | [15]; at 1.2 µM 1% | [15]; at 3.7 µM 3% | [15]; at 11.0 µM 4% | [15]; at 33.0 µM 33% | [13]; [16] 0% | [13]; [17] 0% | [13]; at 50.0 µM 58.4% | [14]; at 1.2 µM 2% | [14]; at 3.7 µM 9% | [14]; at 11.0 µM 23% | [14]; at 33.0 µM 41%
active: [1]; at 100.0 µM 83% | [4]; at 100.0 µM 85% | [5]; at 50.0 µM 71.3% | [5]; at 100.0 µM 82% | [6]; at 100.0 µM 85% | [7]; at 100.0 µM 91% | [9]; at 100.0 µM 80% | [10]; at 50.0 µM 70% | [11]; at 100.0 µM 84% | [12]; at 100.0 µM 86% | [15]; at 100.0 µM 87% | [14]; at 100.0 µM 80%

Cc1cc(N=Nc2ccc(S(=O)(=O)[O-])cc2)cc(C(=O)[O-])c1[O-].NC1CCCCC1N.[Na+].[Pt+4]
active: [1]; at 11.0 µM 99% | [1]; at 33.0 µM 98% | [1]; at 100.0 µM 98% | [2]; at 11.0 µM 98% | [2]; at 33.0 µM 98% | [2]; at 100.0 µM 98% | [3]; at 3.7 µM 95% | [3]; at 11.0 µM 99% | [3]; at 33.0 µM 99% | [3]; at 100.0 µM 98% | [4]; at 11.0 µM 99% | [4]; at 33.0 µM 99% | [4]; at 100.0 µM 98% | [5]; at 3.7 µM 84% | [5]; at 11.0 µM 98% | [5]; at 33.0 µM 98% | [5]; [17] 98% | [5]; at 50.0 µM 87.7% | [5]; at 100.0 µM 98% | [6]; at 3.7 µM 77%
inactive: [1]; at 1.2 µM 6% | [1]; at 3.7 µM 33% | [2]; at 1.2 µM 3% | [2]; at 3.7 µM 44% | [3]; at 1.2 µM 25% | [4]; at 1.2 µM 34% | [4]; at 3.7 µM 66% | [5]; at 1.2 µM -23% | [5]; [16] 20% | [6]; at 1.2 µM 9%
